Measured values from ChEMBL document CHEMBL3433997, “St. Jude Leishmania screening dataset” (2016).

Legend:
Type in all cases: functional
[1] = target: Solute carrier family 2, facilitated glucose transporter member 1 (Homo sapiens) (UniProt P11166); test: ST_JUDE_LEISH: Cytotoxicity at 2uM final concentration against transgenic Leishmania Mexicana promastigotes LmGLUT1 that are glucose transport deficient and complemented with the human glucose transporter GLUT1. Activity is measured by DNA content using SYBR green in vitro
[2] = target: Hexose transporter 1 (Plasmodium falciparum) (UniProt O97467); test: ST_JUDE_LEISH: Cytotoxicity at 2uM final concentration against transgenic Leishmania Mexicana promastigotes LmPfHT that are glucose transport deficient and complemented with the Plasmodium falciparum hexose transporter. Activity is measured by DNA content using SYBR green in vitro
[3] = target: Glucose transporter (Leishmania mexicana) (UniProt O61059); test: ST_JUDE_LEISH: Cytotoxicity at 2uM final concentration against transgenic Leishmania Mexicana promastigotes LmGT2 that are glucose transport deficient and complemented with the L. Mexicana glucose transporter 2. Activity is measured by DNA content using SYBR green in vitro

Chain of Solute carrier family 2, facilitated glucose transporter member 1 (Homo sapiens) (P11166 whole entry): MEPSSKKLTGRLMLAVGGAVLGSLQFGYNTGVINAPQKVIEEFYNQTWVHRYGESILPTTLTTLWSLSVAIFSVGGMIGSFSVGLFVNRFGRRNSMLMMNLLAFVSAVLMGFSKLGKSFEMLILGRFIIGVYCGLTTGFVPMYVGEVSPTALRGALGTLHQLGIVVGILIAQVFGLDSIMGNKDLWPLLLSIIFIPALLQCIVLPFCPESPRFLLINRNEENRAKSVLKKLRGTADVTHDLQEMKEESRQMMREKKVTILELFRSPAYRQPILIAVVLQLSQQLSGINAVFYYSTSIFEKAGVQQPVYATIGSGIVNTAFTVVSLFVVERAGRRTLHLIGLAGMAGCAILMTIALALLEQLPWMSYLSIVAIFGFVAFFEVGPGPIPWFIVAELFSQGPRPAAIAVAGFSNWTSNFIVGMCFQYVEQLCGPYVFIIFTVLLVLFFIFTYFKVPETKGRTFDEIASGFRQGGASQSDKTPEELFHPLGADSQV

| Compound | inhibition [1] [%] | inhibition [2] [%] | inhibition [3] [%] |
| --- | --- | --- | --- |
| Cc1nc(C)c(-c2ccc(Oc3ccc(Cl)c(Cl)c3)cc2)c(O)c1Br | 0.19 | 0.11 | 0.06 |
| CC(C)NCc1ccc(-c2ccc(CN3CCCC(c4ccccc4)C3)cc2)c(C(=O)NC2Cc3ccccc3C2)c1 (configuration not stated) | 16.8 | 17.4 | 11 |
| CN1CCN(CCCN(Cc2cccc(-c3cccc(CNC4CCCC4)c3)c2)C(=O)CCC2CCCC2)CC1 | -0.12 | -0.45 | 0.45 |
| O=c1cc(NCCCNCc2cccc(C(F)(F)F)c2Cl)[nH]c2ccccc12 | 3.39 | 3.63 | 2.75 |
| Cc1cccc2nc(-c3ccc(-c4ccc(NC(=O)Nc5ccc(Cl)c(Cl)c5)cc4)cc3)[nH]c12 | 2.18 | 1.99 | 1.71 |
| COc1ccc(-c2cnc3ccc(N4CCCC4)nn23)cc1OC | 0.89 | 0.65 | 2.83 |
| Cc1cccc(N2C(N)=NC(N)=NC2(C)C)c1C | 0.74 | 1.41 | 1.09 |
| CN1CCN(CC(=O)Nc2ccc(-c3cccc(-c4nc5cc(F)ccc5[nH]4)c3)cc2)CC1 | -0.65 | 0.74 | -1.87 |
| CC(=O)Nc1ccc(Cl)c(Cl)c1 | -0.84 | 0.05 | -0.72 |
| CC(C)NCc1ccc(-c2ccc(NS(=O)(=O)c3cccc4cccnc34)cc2)cc1 | 16.1 | 14.5 | 12.7 |
| O=S(=O)(c1cc(Cl)sc1Cl)N(CCC(O)(C(F)(F)F)C(F)(F)F)Cc1cccc(O)c1 | 0.79 | 0.45 | 2.62 |
| COc1ccccc1CNc1ccnc(N2CC(Oc3ccc(F)cc3)C2)n1 | -2.09 | 0.57 | -2.53 |
| Cc1ccc(C)c2c1[nH]c1ccc(C3=NCCN3)cc12 | 0.89 | 1.39 | 1.4 |
| O=C(Nc1cc(Cl)cc(Cl)c1)Nc1ccccc1C(=O)NC1CCCCC1 | -0.12 | -1.94 | 0.23 |
| CCNc1cc(C(=O)N[C@@H](Cc2ccc(F)c(F)c2)[C@H](O)CNCc2cccc(OC)c2)cc(N2CCCCS2(=O)=O)c1 | -0.26 | 0.17 | -0.12 |
| CCN(CCCN1CCCCC1)c1cc(C)nc(Nc2cccc(OC(F)(F)F)c2)n1 | 1.17 | 1.62 | 2.65 |
| Fc1ccc2[nH]c(-c3cccc(-c4ccc(CN5CCN(c6ccncc6)CC5)cc4)c3)nc2c1 | 0.76 | 1.36 | 0.8 |

| Compound | inhibition [1] [%] | inhibition [2] [%] | inhibition [3] [%] |
| --- | --- | --- | --- |
| Cc1cc(N2CCN(C)CC2)nc2ccc(NC(=O)c3cccc(N(C)C)c3)cc12 | 7.09 | 7.99 | 10.2 |
| CCC(C)NC(=O)Nc1cccc(-c2cccc(-c3nc4cccc(C)c4[nH]3)c2)c1 (configuration not stated) | -1.54 | -0.37 | 11.5 |
| CNS(=O)(=O)c1ccc2c(c1)nc(C1CCN(CC3CCC(NC(=O)/C=C/c4ccc(Cl)c(Cl)c4)CC3)CC1)n2C (configuration not stated) | 11.9 | 10.9 | 3.47 |
| COc1ccc2c(NN=Cc3ccc(Cl)cc3)ccnc2c1 | 3.12 | 2.42 | 4.63 |
| O=c1cc(NCCC2CC=CCN2Cc2ccc(Cl)c(Cl)c2)[nH]c2ccccc12 (configuration not stated) | 1 | 0.33 | -0.25 |
| CC(=O)Nc1ncc(C(=O)Nc2cccc(-c3ccc(-c4nc5cc(C(F)(F)F)ccc5[nH]4)cc3)c2)s1 | 2.37 | 0.89 | -0.63 |
| COc1ccc2ncc(F)c(CCN3CC[C@H](NC(=O)c4ccc5c(n4)NC(=O)CS5)[C@H](O)C3)c2n1 | 10.7 | 9.73 | 1.48 |
| O=C(/C=C/c1ccccc1O)NCCCCCN1CCC(c2c[nH]c3ccccc23)CC1 | 3.82 | 2.03 | 1.37 |
| Nc1ncc(-c2ccc(Br)cc2)c(N)n1 | 1.2 | -0.78 | -0.3 |
| CC(C)Cn1ccc2c3c(N)nc(N)nc3ccc21 | 27.1 | 47.5 | 17 |
| CCCCCCCN1CC[C@@H](CCC(O)c2ccnc3ccc(OC)cc23)[C@@H](CC)C1 (some centres not stated) | -0.47 | 0.63 | 0.73 |
| Cc1ccc(CN2CCCN(Cc3cccc(C(=O)Nc4ccc(C(C)(C)C)cc4)c3)CC2)s1 | 7.92 | 2.76 | 0.76 |
| O=S(=O)(NCCN1CCCC1)c1ccc(-c2ccc(CNC3Cc4ccccc4C3)cc2)cc1F | 6.55 | 13.9 | 5.36 |
| Cc1cc(Nc2ccccc2)nc(Nc2ccccc2)n1 | 9.14 | 8.33 | 1.86 |
| CC(C)(CN)c1nc(-c2ccc(Br)c(O)c2)c(-c2ccncc2)[nH]1 | 1.39 | 1.51 | 2.58 |
| COc1ccccc1C1CCN(C2CCC(NC(=O)/C=C/c3cccc(C(F)(F)F)c3)CC2)CC1 (configuration not stated) | 3.95 | 3.68 | 5.04 |
| CC(Sc1nnc(-c2cccs2)[nH]1)C(=O)c1c[nH]c2ccccc12 (configuration not stated) | 0.9 | 1.35 | 0.63 |
